T cruzi growth-1 = T. cruzi intracellular proliferation inhibitors, primary screen, cell-based, beta-gal Tulahuen parasites, NIH3T3 host, luminescence; T. cruzi beta-gal in NIH3T3, GalScreen luminescence, 90 h; inhibition, % at 8.34 µM; hit rate 5.9% among 77,000;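 active = mean inhibition above about 93%, with at least 55% of replicates each passing it, limit read from the data, passing the limit was not always enough; inconclusive = only one of those two conditions holds; inactive = neither condition holds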
Pf Dd2 growth = P. falciparum Dd2 growth inhibitors, primary screen, SYBR Green fluorescence, single dose replicates | 72 h; active compounds read low | activity change, % at 10 µM | hit rate 2.3% among 94,000; in the data active = activity change below about -80%; inconclusive = no clear call, values can overlap the other calls
C diff growth = C. difficile growth inhibitors, primary screen, HTS. Clostridium difficile clinical isolate growth, OD600, 24 h; active compounds read low. growth activity, negative = inhibition, % at 16 µg/mL (by protocol). hit rate 0.25% among 86,000. AID 1259249, 2017;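 active = mean growth activity at or below -80% and every replicate also at or below -80%; inconclusive = mean at or below -80% but some replicate above -80%; inactive = mean growth activity above -80%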;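 note: 0% = DMSO wells and -100% = levofloxacin 16 µg/mL wells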
T cruzi growth-2 = T. cruzi intracellular proliferation inhibitors, confirmation, cell-based, NIH3T3 host, beta-gal parasite, luminescence, cherry-pick; hit rate 72% among 5,600; shares compounds with T cruzi growth-1; inhibition, % at 8.35 µM; T. cruzi beta-gal in NIH3T3, GalScreen luminescence, 90 h; AID 651739, 2012;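 active = mean replicate inhibition above about 95% and at least 55% of replicates individually reaching it, limit read from the data; inconclusive = only one of the two criteria is met; inactive = neither criterion is met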
T cruzi growth-3 = inhibitors of intracellular T. cruzi replication, confirmation, NIH3T3 host cells, beta-gal parasites, cherry-pick, set 2; shares compounds with T cruzi growth-1; T. cruzi beta-gal in NIH3T3, GalScreen luminescence, 90 h; inhibition, % at 2.09 µM; hit rate 21% among 5,600;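 active = mean inhibition above about 95%, with at least 55% of replicates also reaching it, limit read from the data; inconclusive = meets just one of the two conditions; inactive = meets neither condition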;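 note: plate controls were neutral control median for no effect and positive control median for full effect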
3T3 cytotox = cytotoxicity in mouse NIH/3T3 fibroblasts, confirmation, cytotoxicity control for T. cruzi proliferation inhibitor project, cell-based, cherry-pick, single point | shares compounds with T cruzi growth-1 | NIH/3T3 viability, CellTiter-Glo ATP luminescence, 90 h | cytotoxicity (signal decrease), % at 8.35 µM | hit rate 14% among 5,600;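 active = mean signal decrease across replicates above about 35% based on untreated-well scatter, with enough replicates individually passing, limit read from the data; inconclusive = no rule stated though some were filed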;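 note: 0% = median of neutral control wells and 100% = median of positive control wells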
3T3 cytotox 2 = NIH/3T3 fibroblast cytotoxicity, confirmation, cytotoxicity control, cell-based, cherry-pick, single point, set 2 | inhibition, % at 24.9 µM | AID 651744, 2012 | hit rate 56% among 5,600 | NIH/3T3 viability, CellTiter-Glo ATP luminescence, 90 h | shares compounds with T cruzi growth-1;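 active = mean loss of cell viability signal at or above a set limit, and enough replicates individually reaching it; inconclusive = meets only the mean limit or only the replicate share; inactive = meets neither condition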;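 note: 0% = median of neutral control wells and 100% = median of positive control wells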
Numbers without * were called inactive; ? = inconclusive; . = no result given. Rows were chosen to be rich in hits. Some 6.7% of all compounds tested hit in one or more screens of this group.

SMILES | T cruzi growth-1 | Pf Dd2 growth | C diff growth | T cruzi growth-2 | T cruzi growth-3 | 3T3 cytotox | 3T3 cytotox 2
O=C(c1ccccc1)N1CC[C@@H]2[C@H](CO)Nc3ccc(C#Cc4ccccc4F)cc3[C@@H]21 | 105.4* | -30.0 | -33.9 | 104.1* | 72.3 | 45.0* | 105.5*
COc1ccc(NC(=O)Nc2ccc3c(c2)CC(=O)N([C@H](C)CO)C[C@H](C)[C@@H](CN(C)Cc2ccc(Cl)c(Cl)c2)O3)cc1 | 59.4 | -74.0 | 31.5 | . | . | . | .
C[C@@H]1CN([C@@H](C)CO)C(=O)c2cc(NC(=O)c3ccncc3)ccc2O[C@@H]1CN(C)Cc1ccc(Oc2ccccc2)cc1 | -22.2 | -12.9 | 15.7 | . | . | . | .
CCCN1C[C@@H](C)[C@@H](OC)CN(C)C(=O)c2cc(NC(=O)COC)ccc2OC[C@@H]1C | -14.7 | 8.1 | 2.3 | . | . | . | .
O=C(C[C@@H]1CC[C@H](NC(=O)C2CCOCC2)[C@@H](CO)O1)NCc1ccccc1Cl | -61.7 | -1.8 | . | . | . | . | .
N#Cc1ccc(-c2ccc3c(c2)[C@H]2[C@H](CCN2C(=O)C2CCC2)[C@@H](CO)N3)cc1 | . | -54.5 | -3.3 | . | . | . | .
C[C@@H]1CCCCO[C@@H](CN(C)C(=O)Nc2ccc(F)cc2)[C@H](C)CN([C@@H](C)CO)C(=O)c2cc(NC(=O)Nc3cccc4ccccc34)ccc2O1 | 90.8 | -7.2 | -8.1 | . | . | . | .
O=C(Nc1ccccc1)N1CCCCN2[C@H](CO)[C@@H](c3ccc(C#Cc4ccccc4)cc3)[C@H]2C1 | 60.5 | -59.5 | 41.5 | . | . | . | .
Cc1noc(C)c1S(=O)(=O)Nc1ccc2c(c1)C(=O)N([C@@H](C)CO)C[C@H](C)[C@@H](CN(C)Cc1ccc(C(F)(F)F)cc1)OCCCC[C@@H](C)O2 | 98.0* | -7.9 | . | ? | ? | 18.3 | 105.1*
C[C@H](CO)N1C[C@H](C)[C@@H](CN(C)C(=O)C2CCC2)Oc2cc(-c3ccc(F)cc3)ccc2S1(=O)=O | 83.1 | -50.6 | . | . | . | . | .
O=C(C[C@@H]1C[C@@H]2c3cc(NC(=O)CC4CC4)ccc3O[C@@H]2[C@@H](CO)O1)NCc1cccnc1 | 99.9* | 18.1 | 0.7 | 112.9* | -27.1 | -6.9 | -10.5
C[C@@H]1CN([C@@H](C)CO)C(=O)Cc2cc(NS(=O)(=O)c3ccc(F)cc3)ccc2O[C@H]1CN(C)Cc1ccc(C(=O)Nc2ccccc2N)cc1 | . | -61.4 | 1.0 | . | . | . | .
C[C@@H]1CN([C@@H](C)CO)C(=O)Cc2cc(NC(=O)Nc3ccc(C(F)(F)F)cc3)ccc2O[C@@H]1CN(C)C(=O)Nc1ccc(F)cc1 | 3.5 | -9.9 | -4.3 | . | . | . | .
C[C@H](CO)N1C[C@H](C)[C@@H](CN(C)Cc2ccncc2)Oc2cc(C3=CCCCC3)ccc2S1(=O)=O | 115.5* | -71.1 | 10.2 | 103.2* | 102.3* | 51.8* | 104.8*
CN(C)C(=O)c1ccc(-c2ccc([C@H]3[C@H]4CN(C(=O)C5CCCC5)CCCCN4[C@H]3CO)cc2)cc1 | 32.1 | -32.6 | -6.4 | . | . | . | .
COc1ccccc1C#Cc1ccc([C@H]2[C@H](C#N)N(C(=O)C3CC3)[C@H]2CO)cc1 | 94.8 | -36.8 | 5.3 | . | . | . | .
Cc1ccc(S(=O)(=O)Nc2ccc3c(c2)C(=O)N(C)[C@H]2CC[C@H](CC(=O)O)O[C@@H]2CO3)cc1 | 4.4 | 12.2 | -6.2 | . | . | . | .
COc1ccc(S(=O)(=O)N(C)C[C@@H]2OCCCC[C@H](C)Oc3ccc(NC(=O)Nc4ccc(C(F)(F)F)cc4)cc3C(=O)N([C@@H](C)CO)C[C@@H]2C)cc1 | 97.2* | -79.1 | 1.4 | 111.3* | 114.7* | 27.3 | 3.8
C[C@@H]1CN([C@H](C)CO)S(=O)(=O)c2ccc(C#CC3CC3)cc2O[C@@H]1CN(C)C(=O)c1cccc(F)c1 | . | -10.4 | 12.1 | . | . | . | .
C/C=C/c1cnc2c(c1)C(=O)N([C@H](C)CO)C[C@@H](C)[C@H](CN(C)C(=O)Cc1ccccc1)O2 | 24.6 | 43.5 | -1.3 | . | . | . | .
C[C@H](CO)N1C[C@H](C)[C@H](CN(C)Cc2ccc(Cl)c(Cl)c2)Oc2ccc(NC(=O)Nc3ccc(C(F)(F)F)cc3)cc2C1=O | 103.1* | -5.0 | 28.0 | 97.7* | 109.3* | 33.2 | 107.5*
C[C@@H]1CCCCO[C@H](CN(C)Cc2ccc(C(=O)O)cc2)[C@H](C)CN([C@H](C)CO)C(=O)c2cc(NS(=O)(=O)c3cccs3)ccc2O1 | 47.8 | 0.8 | -4.1 | . | . | . | .
COc1ccc2c3c(n(C)c2c1)[C@@H](CO)N(C(=O)CC1CC1)CC31CN(Cc2nccs2)C1 | . | -18.5 | -5.1 | . | . | . | .
C[C@H](CO)N1C[C@H](C)[C@H](CN(C)C(=O)C2CC2)Oc2ncc(C#CCc3ccccc3)cc2C1=O | 67.8 | 5.1 | . | . | . | . | .
C[C@@H]1CN([C@H](C)CO)C(=O)c2cccc(NC(=O)c3ccc(-c4nccs4)cc3)c2O[C@H]1CN(C)C(=O)Nc1ccc(C(F)(F)F)cc1 | 114.7* | -11.2 | . | 99.9* | 71.8 | 28.1 | 71.5*
SMILES | T cruzi growth-1 | Pf Dd2 growth | C diff growth | T cruzi growth-2 | T cruzi growth-3 | 3T3 cytotox | 3T3 cytotox 2
Cc1noc(C)c1NC(=O)Nc1ccc2c(c1)C(=O)N([C@@H](C)CO)C[C@H](C)[C@@H](CN(C)S(C)(=O)=O)O2 | 88.2 | -14.6 | . | . | . | . | .
O=C(CN1CCOCC1)N[C@H]1CC[C@H](CCNC(=O)C2CCC2)O[C@@H]1CO | 9.1 | 14.0 | . | . | . | . | .
COCC#Cc1ccc([C@H]2[C@@H](CO)N3CCCCN(C(=O)CN(C)C)C[C@H]23)cc1 | 120.7* | 29.5 | 2.3 | 50.5 | 35.5 | -24.2 | -4.0
C[C@@H]1CN([C@@H](C)CO)C(=O)c2cc(NC(=O)C3CCCCC3)ccc2O[C@@H]1CN(C)Cc1ccc(C(F)(F)F)cc1 | 72.2* | 11.3 | -6.6 | 78.4 | 15.3 | 26.4 | 31.4*
CN(C)C(=O)C[C@H]1CC[C@H]2[C@H](COc3ccc(NC(=O)C4CCOCC4)cc3C(=O)N2C)O1 | -59.4 | 8.2 | -3.5 | . | . | . | .
COCC#Cc1ccc2c(c1)O[C@H](CN(C)Cc1ccccn1)[C@H](C)CN([C@@H](C)CO)S2(=O)=O | 11.0 | 34.6 | . | . | . | . | .
O=C(C[C@@H]1CC[C@H](NC(=O)c2ccc(F)cc2)[C@@H](CO)O1)NCCc1ccncc1 | -27.5 | 1.4 | -4.0 | . | . | . | .

Source: PubChem BioAssay (Broad Institute)
